Source: PubChem BioAssay (NCI)
The panel holds about 79,000 compounds, 15% with a hit somewhere; the sample as a whole holds those more often. No stated cut-off is given here; in the data, active means growth inhibition above about 70%; inactive means the rest.

What was measured:
[1] = NCI Yeast Anticancer Drug Screen. Data for the rad50 strain (AID 155);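 further: 0% = growth of vehicle-only cultures of the same strain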; details: S. cerevisiae rad50 strain growth inhibition; at 50.0 µM; stronger effect = higher value
Outline: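 Genetically altered yeast (DNA repair pathway); compound treatment; growth inhibition vs vehicle ctrl.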

[2] = NCI Yeast Anticancer Drug Screen. Data for the mec2-1 strain (AID 157); details: S. cerevisiae mec2-1 strain, at 50.0 µM, stronger effect = higher value
Outline: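 Mutant yeast (mec2-1) grown with compound; growth inhibition relative to vehicle control reported.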

[3] = NCI Yeast Anticancer Drug Screen. Data for the sgs1 mgt1 strain (AID 161);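 further: 0% = growth of cultures given vehicle only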; details: S. cerevisiae sgs1 mgt1 strain, at 50.0 µM, stronger effect = higher value
Outline: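 Yeast cells carrying a defined DNA-repair defect were exposed to test compounds. Growth inhibition was measured relative to vehicle-treated controls.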

[4] = NCI Yeast Anticancer Drug Screen. Data for the cln2 rad14 strain (AID 165);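 further: 0% = growth equal to vehicle treated cultures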; details: S. cerevisiae cln2 rad14 strain, at 50.0 µM, stronger effect = higher value
Outline: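 Readout is yeast growth inhibition versus vehicle-treated controls, using a strain with cln2 and rad14 alterations exposed to compound.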

[5] = NCI Yeast Anticancer Drug Screen. Data for the bub3 strain (AID 167); details: S. cerevisiae bub3 mutant strain, at 50.0 µM, stronger effect = higher value
Outline: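 Yeast carrying a defined mutation is treated with each compound, and growth is compared with that of vehicle-exposed cells to give inhibition.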

[6] = NCI Yeast Anticancer Drug Screen. Data for the mlh1 rad18 strain (AID 175); details: S. cerevisiae mlh1 rad18 strain growth inhibition; at 50.0 µM; stronger effect = higher value
Outline: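 Genetically defined yeast (DNA repair-deficient) exposed to compounds; growth inhibition determined relative to vehicle.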

Measured: growth inhibition

CC(=O)O[C@H]1CSC[C@@H](OC(C)=O)C1[N+](=O)[O-] (stereo partly specified)
inactive: [1] 37.5% | [2] 25.4% | [3] 17.7% | [4] 43.2% | [5] 18.8% | [6] 47.1%

O=c1c2cc([N+](=O)[O-])ccc2c2ccc([N+](=O)[O-])cc2c(=O)n1-c1ccc2c(c1)Cc1ccccc1-2
inactive: [1] 21.5% | [2] -21% | [3] -19.2% | [4] -21.4% | [5] -8.35% | [6] -5%

CN(C)c1ccc(/C=C2\N=C(c3ccc([N+](=O)[O-])cc3)OC2=O)cc1
inactive: [1] 1.35% | [2] -6.75% | [3] 17.1% | [4] 6.95% | [5] 14.9% | [6] 7.55%

N#C/C(=C\C1CCCC([N+](=O)[O-])C1)C1CCC([N+](=O)[O-])CC1 (stereo unspecified)
inactive: [1] -0.55% | [2] 5.3% | [3] -7.15% | [4] -6.5% | [5] -5.05% | [6] 2.85%

CNCC(=O)Nc1ccc2c(c1)C(=O)c1ccc(NC(=O)CNC)cc1C2=O
inactive: [1] 11.5% | [2] 13.9% | [3] 19.4% | [4] -2.25% | [5] -11.9% | [6] 23.8%

COC(=O)C(=[N+]=[N-])C(=O)c1ccc([N+](=O)[O-])cc1
inactive: [1] 65.5% | [2] 23.9% | [3] 40.1% | [4] 41.8% | [5] 20.6% | [6] 42.3%

CCCCCCCCCCCCCCCCCCNC(=O)N1CCCCC1C (stereo unspecified)
inactive: [1] 10.2% | [2] -3.9% | [3] -14.7% | [4] -24.1% | [5] -3.9% | [6] 14.3%

CC(C)(C)N[P+](Cc1ccccc1)(NC(C)(C)C)c1ccccc1
inactive: [1] 33.1% | [2] 10.9% | [3] 62% | [4] -9.7% | [5] 3.65% | [6] 8.9%

CCNC(=O)c1ccc(Cl)cc1
inactive: [1] 19.9% | [2] -2.25% | [3] 8.55% | [4] 0.65% | [5] -6.15% | [6] 0.45%

N#C/C(=C/NC(=S)NCc1ccccc1)C(N)=O
inactive: [1] -32.6% | [2] -42.1% | [3] -4.6% | [4] 0.25% | [5] 6.7% | [6] -0.3%

CC(=O)[O][Ga]([Br])[O]C(C)=O
inactive: [1] 6.3% | [2] 11.8% | [3] 12.3% | [4] 14.4% | [5] 15.7% | [6] 0.5%

COC(=O)c1cc2ccc(O)c(O)c2cn1
inactive: [1] 41.1% | [2] 25.8% | [3] 60.3% | [4] 18.9% | [5] 62.4% | [6] 24.9%

CN=C1C=C(/N=C2/C=C(N/C(=C\C#N)C(C)(C)O)OC2(C)C)OC1(C)C
inactive: [1] -10.6% | [2] -5.3% | [3] 13.6% | [4] 7.1% | [5] 23.9% | [6] 28.6%

CC(O)C(=O)N1CCOCC1 (stereo unspecified)
inactive: [1] 3.5% | [2] -3.65% | [3] -0.7% | [4] -24.9% | [5] 4.25% | [6] -23.3%

NC(=O)C(=O)C(c1ccccc1)S(=O)(=O)Cc1ccccc1 (stereo unspecified)
inactive: [1] -59.5% | [2] -39.1% | [3] -40.3% | [4] -13.7% | [5] -25.4% | [6] -32.1%

COc1cc2ccnc(CCCc3nccc4cc(OC)c(OC)cc34)c2cc1OC
inactive: [1] -30.1% | [2] -4.05% | [3] -27.4% | [4] -1.9% | [5] -1.75% | [6] -9.3%

CCCCCCCCC(CO)CCCCCC (stereo unspecified)
inactive: [1] 15.9% | [2] -1.05% | [3] 31.4% | [4] 1.65% | [5] -6.4% | [6] 9.15%

COc1c(OC(C)=O)c(Cl)cc(C=O)c1[N+](=O)[O-]
inactive: [1] 47.1% | [2] 28.7% | [3] 30.1% | [4] 22.1% | [5] 22% | [6] 62.5%

Cc1ccc(S(=O)(=O)Nn2nnnc2N)cc1
inactive: [1] -7.85% | [2] 11.7% | [3] -7.6% | [4] -4.4% | [5] -4.65% | [6] 7.25%

CCOC(=O)CC1OCCO1
inactive: [1] 7.65% | [2] -3.35% | [3] -24.7% | [4] 5.25% | [5] 2.4% | [6] -5.15%

CC1=C/C(=N\N(C)C)C(C(O)(C(F)(F)F)C(F)(F)F)C(C)(C)C1 (stereo unspecified)
inactive: [1] 4.75% | [2] -19.1% | [3] -10.4% | [4] 9.35% | [5] -14.7% | [6] -13%

CC1(C)NN=C([N+](=O)[O-])C1c1ccccc1 (stereo unspecified)
inactive: [1] 5.95% | [2] 10.7% | [3] 7.2% | [4] -14.4% | [5] -11% | [6] 6.65%

N#CC(=O)Nc1cccc(Cl)c1
inactive: [1] -13.1% | [2] -8.05% | [3] -16.4% | [4] -19.7% | [5] -3.05% | [6] -0.15%

O=C(OC(=O)c1cccc(Br)c1)c1cccc(Br)c1
inactive: [1] 10.2% | [2] -10.5% | [3] 26% | [4] 34.8% | [5] -5.7% | [6] 1%

CC(=O)C1SCC[S+]1C (stereo unspecified)
inactive: [1] -19.8% | [2] -7.6% | [3] -10.6% | [4] 13.4% | [5] -9.2% | [6] -10.8%

COC(=O)c1ccccc1NC(=O)C1CCCCC1=O (stereo unspecified)
inactive: [1] 1.55% | [2] -1.2% | [3] -0.1% | [4] -21.5% | [5] 12.3% | [6] 0.6%

Cc1cc(C)c(COCc2c(C)cc(C)cc2C)c(C)c1
inactive: [1] 19% | [2] 10.1% | [3] -0.55% | [4] -34.1% | [5] -2% | [6] 12.8%

OC1CCC2CCCC2C1 (stereo unspecified)
inactive: [1] 1.6% | [2] -1.7% | [3] -2.2% | [4] 1% | [5] -8.6% | [6] -1.2%

CC(=O)c1cc(C)oc1C
inactive: [1] -5.1% | [2] -8.25% | [3] -12.8% | [4] -32.1% | [5] 2.8% | [6] 12.9%

c1ccc(CCN(c2ccccc2)c2ccccc2)cc1
inactive: [1] 21.1% | [2] -2.4% | [3] -11.2% | [4] 9.8% | [5] 7.55% | [6] 1.2%

C/C(=N\NC(=S)N1CC2CCC(CC2)C1)c1cccc(C)n1
inactive: [1] 22.1% | [2] -1.45% | [3] 18.8% | [4] 8.85% | [5] 18.4% | [6] 13.8%

COc1cc([C@@H]2OCC3C(c4ccc5c(c4)OCO5)OCC32)cc(OC)c1OC (stereo partly specified)
inactive: [1] 9.9% | [2] -17.2% | [3] 24.2% | [4] 28.6% | [5] 43.4% | [6] 18.4%

N=c1c2ccccc2nc2oc3ccc(Cl)cc3n12
inactive: [1] -15.4% | [2] -32.5% | [3] -6.25% | [4] -0.45% | [5] 15.6% | [6] -8.55%

CN(C)CC(C)(C)CO
inactive: [1] 7.2% | [2] -0.2% | [3] 3.85% | [4] 9.25% | [5] -9.1% | [6] 4.95%

NN1CC(=O)N(c2ccccc2)CC1=O
inactive: [1] 0.5% | [2] 4.45% | [3] -0.6% | [4] 42.8% | [5] -7.65% | [6] 4.7%

COc1cc(C2c3cc4c(c(OS(=O)(=O)O)c3CC3COC(=O)C32)OCO4)cc(OC)c1OC (stereo unspecified)
inactive: [1] 6.3% | [2] 3.5% | [3] -18.9% | [4] -14.4% | [5] 15% | [6] 7.4%

CC(=O)CC(=O)Nc1ccccc1Cl
inactive: [1] 19.4% | [2] -4.6% | [3] 24.2% | [4] -5.75% | [5] -4.9% | [6] 16.4%

COC(=O)Oc1nn(C(=O)OC)c(=O)c2ccccc12 (tested in a mixture with another compound)
inactive: [1] -5.85% | [2] 3.1% | [3] 3% | [4] -0.8% | [5] 11.3% | [6] 33.5%

CN(CCO)CC(O)Cn1cnc2ncnc(N)c21 (stereo unspecified)
inactive: [1] 21.2% | [2] 12% | [3] 28.7% | [4] 13.4% | [5] 7% | [6] 33.5%

O=C(O)C(=N\Nc1ccccc1)/C(=N\Nc1ccccc1)C(=O)O
inactive: [1] 30.7% | [2] -6.25% | [3] 33.9% | [4] 21.8% | [5] 24.2% | [6] 7.3%

CC(C)(C)OC(=O)C1/C(=C/CO)CN1C(=O)OC(C)(C)C (stereo unspecified)
inactive: [1] -17.9% | [2] -36.2% | [3] -12.2% | [4] 7.4% | [5] -12.1% | [6] -28.9%
